Results from PubChem BioAssay.
Activity calls are given as the source filed them.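 The calls were made as follows, unless noted: active = NADPH fluorescence slope more negative than the mean of all samples by about 3 SD, 99.7% confidence; inactive = the rest.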

Each molecule was assayed against Voltage-gated potassium channel subunit beta-2 (Rattus norvegicus) (UniProt P62483) (assay: enhancers of rat Kvbeta2 NADPH turnover – biochemical, NADPH fluorescence, primary screen (AID 623;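 also: fluorescence intensity change per second fitted from 20 to 320 s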)). Details: Recombinant KvBeta, NADPH fluorescence decrease slope, 10 min; at 10 µM; stronger effect = lower value.
Sequence of Voltage-gated potassium channel subunit beta-2 (Rattus norvegicus) (P62483 whole entry, looked up): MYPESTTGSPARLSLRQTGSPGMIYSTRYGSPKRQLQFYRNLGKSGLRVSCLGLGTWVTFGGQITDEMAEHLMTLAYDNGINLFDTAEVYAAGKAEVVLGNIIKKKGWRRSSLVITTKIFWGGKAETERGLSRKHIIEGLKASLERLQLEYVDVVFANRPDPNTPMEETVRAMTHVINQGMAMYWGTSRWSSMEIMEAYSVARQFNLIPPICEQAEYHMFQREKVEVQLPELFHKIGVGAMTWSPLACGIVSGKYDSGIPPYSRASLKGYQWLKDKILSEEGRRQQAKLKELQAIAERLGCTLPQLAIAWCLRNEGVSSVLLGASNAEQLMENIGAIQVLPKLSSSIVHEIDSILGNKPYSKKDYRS

NADPH fluorescence slope, inactive:
CCCCNc1cc(C)oc(=O)c1C(C)=O 2e-05, COc1ccc2c(c1)C(=O)N(c1ccccc1OC)C(=O)C2 -3.7e-05, Cc1ccc(S(=O)(=O)NCC(=O)N(CC(=O)NC2CCCCC2)Cc2ccco2)cc1 -4.7e-05, CN(C)/C=C1\N=C(c2ccc3c(c2)OCO3)OC1=O 1.5e-05, CCc1ccccc1NC(=O)CCc1nc(-c2ccc(C)cc2)no1 1.2e-05, COc1ccc(CNC(=O)c2cnc3n(c2=O)CCS3)cc1 4e-05, CCOC(=O)Cc1csc(NC(=O)CSc2nnc(C)n2C)n1 -2.5e-05, NC(=O)NC(c1ccccc1)c1ccccc1F (stereo not given) 5.1e-06, O=C(NCCN1CCOCC1)NC1(C(F)(F)F)Oc2ccc(Cl)cc2O1 (stereo not given) -5.6e-05, CCOc1ccc(Cn2nnc(C(=O)NCc3ccc(OC)cc3)c2N)cc1 -2.2e-06, CC(=O)Nc1cccc(Oc2nc(C)cc(C)c2C#N)c1 -1.7e-05, O=P1(O)C=C(c2ccccc2)NC(c2ccccc2)=C1 -5e-07, Cc1cc2ccccc2c(=O)n1CC(=O)N(C)c1ccc(F)cc1 -5.6e-05, COCCN(Cc1cc2cc3c(cc2n2nnnc12)OCO3)C(=O)c1ccccc1F -3.2e-05, c1coc(CN(Cc2cccs2)Cc2nnnn2C2CCCCC2)c1 1.3e-05, c1ccc(-c2nn3c(Cn4nnc5ccccc54)nnc3s2)nc1 -2.3e-05, O=C(CSCc1cccs1)N1CCCC1 -1.2e-05, CCOc1ccccc1-n1c(SCC(=O)NC(C)CC)nnc1-c1ccoc1C (stereo not given) -3.6e-05, CCOC(=O)N1CCC(n2c(=S)[nH]c3cc(OC)c(OC)cc3c2=O)CC1 4.7e-05, Cc1ccc(Cn2c(SCCN3CCCCC3)nc3c2c(=O)[nH]c(=O)n3C)cc1 -2.5e-05, Cc1ccc(Cn2ccc(NC(=O)c3cc(-c4cccs4)on3)n2)cc1 -1.8e-05, Cc1nnc(N2C(=O)C(O)=C(C(=O)c3ccco3)C2c2ccc(F)cc2)s1 (stereo not given) -4.6e-05, COC(=O)c1cc(=O)nc2sc(-c3cccs3)nn12 -2.2e-05, CCN(CC)CCCNc1oc(-c2cccc(Cl)c2)nc1C#N -1.1e-05, Cn1c(SCC(=O)O)nnc1C1CCCCC1 -8.3e-06, CC1CCN(C(=O)CSc2nnc(-c3ccc(S(=O)(=O)N4CCOCC4)cc3)n2C)CC1 -4.4e-05, COCCn1nnnc1C(c1cccs1)N1CCN(c2cc(C)ccc2C)CC1 (stereo not given) 2e-05, CC1CCc2nn(CC(=O)NCCN3CCOCC3)cc2C1 (stereo not given) 5.1e-06, CCOC(=O)c1c(C)[nH]c(C(=O)Cn2c(=O)c3c(ncn3CC)n(Cc3ccccc3)c2=O)c1C -3.2e-05, COc1cccc(C(=O)Nc2cc(C)c3c(=O)oc4ccccc4c3n2)c1 -3.7e-05, O=C(CN1C(=O)COc2ccccc21)N(Cc1cccnc1)Cc1ccccc1F -5.8e-05, O=c1c2ccccc2c(/C=N/n2cnnc2)c(O)n1-c1ccccc1 -7.7e-05, COCCNC(=O)C1CCCN(c2ncccn2)C1 (stereo not given) -6.8e-05, COc1ccc(CNc2nc(NCc3ccc(OC)cc3)n(S(C)(=O)=O)n2)cc1 -1.8e-05, O=C(CSc1nnc2c3cc(F)ccc3nc(-c3ccccc3)n12)N1CCOCC1 -7.1e-06, CSc1nc(N)nc(SCCS(=O)(=O)c2ccc(Cl)cc2)c1C#N -2.1e-05, CCOC(=O)c1sc2nc(NC(=O)C3CCCCC3)sc2c1C -2.5e-05, CC(C)(C)OC(=O)NCCc1nnc(SCC(=O)c2ccc(Cl)cc2)o1 1.3e-05, Cc1nc2ccc(C(=O)c3ccccc3)cc2[nH]1 2.4e-05, CCOC(=O)c1ccc(NC(=O)CSCc2ccco2)cc1 -2.1e-06

Each molecule was assayed against Alpha-2C adrenergic receptor (Homo sapiens) (UniProt P18825) (assay: compounds altering alpha2C-coupled GIRK flux – cell-based, HEK293 alpha2C/GIRK1/2, thallium flux, primary screen (AID 624;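 active = fluorescence slope after compound addition differing from the mean of all screened samples at 99.7% confidence, in either direction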;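 also: slope of fluorescence ratio to pre-addition baseline per second over 15 to 24 s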)). Details: thallium flux BTC fluorescence, at 10 µM, actives lie on both sides.
Sequence of Alpha-2C adrenergic receptor (Homo sapiens) (P18825 whole entry, looked up): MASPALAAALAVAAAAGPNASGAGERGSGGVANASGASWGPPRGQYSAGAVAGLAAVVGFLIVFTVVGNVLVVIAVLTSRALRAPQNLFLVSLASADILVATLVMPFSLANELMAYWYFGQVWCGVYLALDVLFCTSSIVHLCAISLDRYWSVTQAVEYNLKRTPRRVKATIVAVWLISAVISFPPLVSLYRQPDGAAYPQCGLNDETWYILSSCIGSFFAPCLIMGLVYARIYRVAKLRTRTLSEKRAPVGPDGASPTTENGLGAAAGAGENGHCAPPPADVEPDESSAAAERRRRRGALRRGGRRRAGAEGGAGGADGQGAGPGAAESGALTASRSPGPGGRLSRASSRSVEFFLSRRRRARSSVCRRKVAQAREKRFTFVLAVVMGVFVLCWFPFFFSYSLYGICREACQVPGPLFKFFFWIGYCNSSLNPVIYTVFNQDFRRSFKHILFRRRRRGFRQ

slope, inactive:
CCCCNc1cc(C)oc(=O)c1C(C)=O 0.006, COc1ccc2c(c1)C(=O)N(c1ccccc1OC)C(=O)C2 0.0052, Cc1ccc(S(=O)(=O)NCC(=O)N(CC(=O)NC2CCCCC2)Cc2ccco2)cc1 0.00754, CN(C)/C=C1\N=C(c2ccc3c(c2)OCO3)OC1=O 0.0038, CCc1ccccc1NC(=O)CCc1nc(-c2ccc(C)cc2)no1 0.00374, COc1ccc(CNC(=O)c2cnc3n(c2=O)CCS3)cc1 0.00542, CCOC(=O)Cc1csc(NC(=O)CSc2nnc(C)n2C)n1 0.00393, NC(=O)NC(c1ccccc1)c1ccccc1F (stereo not given) 0.00595, O=C(NCCN1CCOCC1)NC1(C(F)(F)F)Oc2ccc(Cl)cc2O1 (stereo not given) 0.00481, CCOc1ccc(Cn2nnc(C(=O)NCc3ccc(OC)cc3)c2N)cc1 0.00681, CC(=O)Nc1cccc(Oc2nc(C)cc(C)c2C#N)c1 0.00763, O=P1(O)C=C(c2ccccc2)NC(c2ccccc2)=C1 0.00466, Cc1cc2ccccc2c(=O)n1CC(=O)N(C)c1ccc(F)cc1 0.00579, COCCN(Cc1cc2cc3c(cc2n2nnnc12)OCO3)C(=O)c1ccccc1F 0.00537, c1coc(CN(Cc2cccs2)Cc2nnnn2C2CCCCC2)c1 0.00524, c1ccc(-c2nn3c(Cn4nnc5ccccc54)nnc3s2)nc1 0.0044, O=C(CSCc1cccs1)N1CCCC1 0.00575, CCOc1ccccc1-n1c(SCC(=O)NC(C)CC)nnc1-c1ccoc1C (stereo not given) 0.00423, CCOC(=O)N1CCC(n2c(=S)[nH]c3cc(OC)c(OC)cc3c2=O)CC1 0.00633, Cc1ccc(Cn2c(SCCN3CCCCC3)nc3c2c(=O)[nH]c(=O)n3C)cc1 0.00647, Cc1ccc(Cn2ccc(NC(=O)c3cc(-c4cccs4)on3)n2)cc1 0.00693, Cc1nnc(N2C(=O)C(O)=C(C(=O)c3ccco3)C2c2ccc(F)cc2)s1 (stereo not given) 0.00826, COC(=O)c1cc(=O)nc2sc(-c3cccs3)nn12 0.006, CCN(CC)CCCNc1oc(-c2cccc(Cl)c2)nc1C#N 0.00338, Cn1c(SCC(=O)O)nnc1C1CCCCC1 0.0074, CC1CCN(C(=O)CSc2nnc(-c3ccc(S(=O)(=O)N4CCOCC4)cc3)n2C)CC1 0.00393, COCCn1nnnc1C(c1cccs1)N1CCN(c2cc(C)ccc2C)CC1 (stereo not given) 0.00567, CC1CCc2nn(CC(=O)NCCN3CCOCC3)cc2C1 (stereo not given) 0.00648, CCOC(=O)c1c(C)[nH]c(C(=O)Cn2c(=O)c3c(ncn3CC)n(Cc3ccccc3)c2=O)c1C 0.00419, COc1cccc(C(=O)Nc2cc(C)c3c(=O)oc4ccccc4c3n2)c1 0.00602, O=C(CN1C(=O)COc2ccccc21)N(Cc1cccnc1)Cc1ccccc1F 0.00465, O=c1c2ccccc2c(/C=N/n2cnnc2)c(O)n1-c1ccccc1 0.00664, COCCNC(=O)C1CCCN(c2ncccn2)C1 (stereo not given) 0.00583, COc1ccc(CNc2nc(NCc3ccc(OC)cc3)n(S(C)(=O)=O)n2)cc1 0.00366, O=C(CSc1nnc2c3cc(F)ccc3nc(-c3ccccc3)n12)N1CCOCC1 0.00625, CSc1nc(N)nc(SCCS(=O)(=O)c2ccc(Cl)cc2)c1C#N 0.00602, CCOC(=O)c1sc2nc(NC(=O)C3CCCCC3)sc2c1C 0.00612, CC(C)(C)OC(=O)NCCc1nnc(SCC(=O)c2ccc(Cl)cc2)o1 0.00407, Cc1nc2ccc(C(=O)c3ccccc3)cc2[nH]1 0.00371, CCOC(=O)c1ccc(NC(=O)CSCc2ccco2)cc1 0.0058
